# Bioassay records from PubChem BioAssay.
# Hits are enriched below; roughly 1.8% of the tested compounds scored in any of these assays.
# Vc quorum ag = quorum light induction in luxS cqsA deficient V. cholerae. V. cholerae BH1578 lux reporter, luminescence, 6 h. activation, % at 18.7 µM. 0.16% of 350,000 active. AID 588436; in the data active means activation mostly above about 9.7%, no sharp cut-off; inconclusive means no clear call, values can overlap the other calls; inactive means mostly below about 3.7%
# MazEF act = activators of E. coli MazEF toxin-antitoxin RNase; 0.32% of 350,000 active; P0AE70; FAM/BHQ RNA-DNA oligo cleavage fluorescence, 5 h; activation, % at 20 µM; AID 504720; in the data active means activation above about 50%
# Target sequence (P0AE70 whole entry, looked up): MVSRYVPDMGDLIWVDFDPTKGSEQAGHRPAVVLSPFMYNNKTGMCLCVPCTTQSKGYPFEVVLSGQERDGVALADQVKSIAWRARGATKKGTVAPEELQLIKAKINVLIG
# Yp Topo-I inh = blocks Yersinia pestis topoisomerase I activity; Y. pestis Topo-I cleavage product accumulation, plate reader; activity, % at 10 µM; 0.064% of 360,000 active; AID 504884; in the data active means activity above about 50%, passing the limit was not always enough; inconclusive means no clear call, values can overlap the other calls
# DUSP3 inh = DUSP3 (human) phosphatase inhibition. P51452. inhibition, % at 13.3 µM. 0.52% of 290,000 active. recombinant VHR phosphatase, pNPP absorbance. AID 1654; in the data active means inhibition above about 50%
# Target sequence (P51452 whole entry, looked up): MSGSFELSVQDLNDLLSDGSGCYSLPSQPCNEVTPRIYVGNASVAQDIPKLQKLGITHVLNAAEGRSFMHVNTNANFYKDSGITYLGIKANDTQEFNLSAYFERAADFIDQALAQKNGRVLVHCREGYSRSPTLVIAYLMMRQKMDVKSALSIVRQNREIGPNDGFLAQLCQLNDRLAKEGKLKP
# CCHF vOTU inh-1 = CCHFV vOTU protease inhibition. Pep-AMC fluorescence. AID 651958. 0.55% of 370,000 active. inhibition, % at 11.5 µM; further: 0% = vehicle wells with enzyme and 100% = no enzyme wells
# PrPC TRFRET = inhibitors of human cell surface prion protein PrPC | TR-FRET read-out | inhibition, % at 13.8 µM | 0.43% of 370,000 active | AID 720596; in the data active means inhibition above about 24%; further: 0% = median of the test wells and 100% = reference compound wells
# CCHF vOTU inh-2 = CCHFV vOTU protease inhibition, confirmation | Recombinant CCHFV vOTU, Pep-AMC fluorescence | inhibition, % at 11.5 µM | AID 686976 | shares compounds with CCHF vOTU inh-1 | 17% of 1,900 active
# Starred values were filed as active, the others as inactive; i = inactive; ? = inconclusive; · = no result given. Unless noted, no stated cut-off is given here; in the data, active means inhibition above about 30%; inactive means the rest.
SMILES,Vc quorum ag,MazEF act,Yp Topo-I inh,DUSP3 inh,CCHF vOTU inh-1,PrPC TRFRET,CCHF vOTU inh-2
CCCCC(NC(=O)Cc1c(C)c2cc3c4c(oc3cc2oc1=O)CCCC4)C(=O)O (centres undefined),0,0,19,-1,-10,1,·
COc1cccc(Nc2nc(C(N)C(C)C)cs2)n1 (centres undefined),i,·,-4,·,34*,-9,-6
c1coc(-c2nnc(-c3ccco3)nn2)c1,0,-21,-22,2,45*,-2,53*
COc1ccc(Oc2c(Cl)cnn(CC(=O)C(c3ccccc3)c3ccccc3)c2=O)cc1,·,·,·,·,0,-4,·
Cc1ccccc1CN1CCCCC(NC(=O)c2cccc([N+](=O)[O-])c2)C1=O (centres undefined),·,·,·,·,3,-6,·
CCCCc1nc2cc(C(=O)N3CCCC(COC)C3)ccc2o1 (centres undefined),0,8,6,14,-3,3,·
CC(C)(C)c1ccc(/C=N/OCC(=O)NCc2ccc(F)cc2)cc1,0,-7,12,5,46*,13,13
Cc1c(Cc2ccccc2)c(=O)oc2cc(OC(=O)c3ccccc3)ccc12,i,-6,-3,1,-5,-5,·
CCN(c1ccc(OC)cc1)S(=O)(=O)c1cc(-c2cc(C)no2)ccc1OC,1,-10,11,-5,31*,11,-18
O=c1cc(-c2ccc(O)c(O)c2)oc2c1ccc1ccccc12,i,119*,11,·,34*,-1,6
COC(=O)C1(C)CCc2cc(OC)ccc2C1=O (centres undefined),2,1,0,-4,8,-4,·
CCOC(=O)c1csc(-n2nc(C)cc2C(F)(F)F)n1,0,0,2,9,31*,8,1
NS(=O)(=O)c1ccc(CCNC(=O)c2cc([N+](=O)[O-])ccc2N2CCOCC2)cc1,i,6,-4,·,2,-23,·
COc1ccc(C(=O)NCCS(=O)(=O)N2CCCC2)cc1,4,1,2,·,46*,-6,-23
COC(=O)N/N=C1/C/C(=N\NC(=O)OC)c2ccccc21,i,2,-8,16,89*,-15,72*
O=C(c1cnn2c(C(F)(F)F)cc(-c3ccc4c(c3)OCO4)nc12)N1CCCCC1,0,14,7,18,-2,-6,·
N=c1c(C(=O)NCc2ccc3c(c2)OCO3)cc2c(=O)n3ccccc3nc2n1Cc1cccnc1,i,14,-5,17,-4,-31,·
C=CC[C@@H](CC(=O)N[C@@H](CO)Cc1ccccc1)C(=O)N[C@H](COC(=O)[C@@H](CC=C)CC(=O)OC(C)(C)C)Cc1ccccc1,-1,3,12,·,39*,-1,-6
CC(C)CC(=O)NC(=S)Nc1ccccc1N1CCCC1,0,-16,3,-6,31*,1,12
Nc1ccc2c(O)cc(S(=O)(=O)O)cc2c1,i,-5,-8,·,52*,-20,-40
Cc1cc(C)c(S(=O)(=O)/N=C2\C=C(Nc3ccc(C(=O)O)cc3)C(=O)c3ccccc32)c(C)c1,0,4,16,36,125*,-38,111*
COC1=C(Nc2ccc(O)cc2)C(=O)c2ccccc2C1=O,-3,3,-11,4,40*,-26,5
CC(C)(C)c1ccc(S(=O)(=O)N2CCCC2C(=O)N2CCc3ccccc3C2)cc1 (centres undefined),·,·,·,·,11,10,·
CCOC(=O)N(CC)c1ccc(C(O)(C(=O)OCC)C(F)(F)F)cc1 (centres undefined),i,3,-7,15,31*,3,-12
O=C(CSc1nnc(-c2ccccc2)n1Cc1ccco1)Nc1ccc(OCc2ccccc2)cc1,·,·,·,·,32*,12,-6
SMILES,Vc quorum ag,MazEF act,Yp Topo-I inh,DUSP3 inh,CCHF vOTU inh-1,PrPC TRFRET,CCHF vOTU inh-2
O=C(COC(=O)Cc1ccc(Cl)cc1Cl)NC1CC1,-4,3,-3,·,32*,-8,-11
CCOC(=O)Sc1nc2ncncc2[nH]1,i,-5,1,·,-10,3,·
O=C(N/N=C/c1ccc(-c2ccc(S(=O)(=O)Nc3ncccn3)cc2)o1)c1cc2ccccc2cc1O,i,-3,3,21,41*,-8,-2
Cc1ccccc1-c1cc2c(nn1)-c1ccccc1C2=O,1,21,-9,17,96*,-18,94*
CCC(=O)Oc1ccc2c(C)c(Cl)c(=O)oc2c1,0,3,9,-18,-265,4,·
CC(NCc1ccco1)C(=O)N1CCN(Cc2ccccc2F)CC1 (centres undefined),·,·,·,·,-5,-8,·
COc1ccccc1NC(=O)c1ccc(Cl)c(S(=O)(=O)NCc2ccco2)c1,i,0,-4,·,33*,4,-28
O=C(NCc1ccc(Cl)cc1)C1CCN(S(=O)(=O)c2ccc(N3CCCC3=O)cc2)CC1,-2,4,31,-6,3,2,·
NC(=S)N/N=C/c1ccc(/C=N/NC(N)=S)cc1,0,7,14,2,36*,-11,3
NS(=O)(=O)c1ccc(NC2=CC(=O)C(=O)c3ccccc32)cc1,-1,-1,-10,0,100*,-22,102*
O=C(CN1CCN(c2nc(-c3ccccc3)cs2)CC1)Nc1ccc(F)cc1F,·,·,·,·,9,2,·
COc1cc2ncnc(NCc3ccco3)c2cc1OC,i,11,1,22,7,-5,·
C=CC[C@@H](CC(=O)N(CCO)Cc1ccccc1)C(=O)N[C@H](COC(=O)[C@@H](CC=C)CC(=O)OC(C)(C)C)c1ccccc1,1,4,0,·,32*,-3,8
CCC[C@H]1[C@@H](NC(=O)c2cccc(N(C)C)c2)CC[C@@]23CCCN2C(=O)CCC[C@@H]13,·,·,·,·,·,-2,·
Cc1ccc2[nH]c(O)c(N=Nc3ccccc3C)c2c1,0,6,0,21,4,-10,·
COc1cccc(/C=N/Nc2nnc(C)n2N)c1O,-1,-2,1,-15,88*,-9,-8
COC(=O)CN(C)C(=O)c1ccccc1OC1CCN(S(C)(=O)=O)CC1,-2,7,1,8,-3,0,·
